Screen size: about 1,200 compounds; about 480 (40%) were called active. How the calls were made is not given here. The set was probably picked from earlier hits. The list is a sample of the results. Results with a measured potency or affinity are listed apart.
Assay: viability loss in human hepatoma cells – cell-based, CellTiter-Glo luminescence, cherry-pick, set 2, cytotoxicity control, dose response (AID 743395)
Conditions: HepG2 viability, CellTiter-Glo ATP luminescence, 72 h; series mostly up to 26 µM

Row | Compound | outcome
1 | COc1cc2c(cc1OC)C(c1cccs1)N(C(=O)c1cccnc1)CC2 (centres undefined) | inactive
2 | Cc1cc(C(=O)CN2CCN(CC(=O)Nc3ccc(F)cc3)CC2)c(C)n1C1CC1 | inactive
3 | CCCOc1ccc(C(=O)CCCC(=O)c2ccc(OCCC)cc2)cc1 | inactive
4 | CCOc1ccc(C(=O)NCC(=O)N2CCN(Cc3ccccc3)CC2)cc1 | inactive
5 | CN1/C(=C\C=C2/SC(=S)N(CC(=O)O)C2=O)C(C)(C)c2ccccc21 | inactive
6 | C=CCN(CC=C)C(=S)Nc1ccc(OC)c(OC)c1 | inactive
7 | Cc1ccc(CNC(=O)COC(=O)c2ccc(S(=O)(=O)N(C)C)cc2)cc1 | inactive
8 | CCOc1ccc(C(=O)NNC(=O)CCNC(=O)c2ccc(Br)cc2)cc1OC | inactive
9 | Cc1nnc(NC(=O)CSc2nccn2-c2cccc(C)c2C)s1 | inactive
10 | Cc1cc(Br)c(NC(=O)C(C)Sc2nnnn2C)c(Br)c1 (centres undefined) | inactive
11 | CC(C)NC(=O)c1ccc(COc2cccc3ccccc23)o1 | inactive
12 | NS(=O)(=O)c1ccc(NNC(=O)c2ccc(Br)o2)c([N+](=O)[O-])c1 | inactive
13 | Cc1cc(C(=O)NNC(=O)c2ccc(Cl)c(S(N)(=O)=O)c2)c(C)o1 | inactive
14 | Cc1ccc(S(=O)(=O)N2CCOCC2)cc1NC(=O)CSc1n[nH]c(N)n1 | inactive
15 | O=C(Nc1ccccc1F)N1C[C@H]2[C@@H](c3ccccc31)[C@@H](CO)N2C(=O)c1ccccn1 | inactive
16 | COc1ccccc1NS(=O)(=O)c1cc(C(=O)N2CCCCCC2)ccc1C | inactive
17 | COc1ccccc1NS(=O)(=O)c1cc(N=N/C(C(=O)Nc2ccc(Cl)cc2)=C(/C)O)ccc1C | inactive
18 | O=C(NC(=S)Nc1ccc(-c2ccccc2)cc1)c1ccccc1 | inactive
19 | Cc1ccc(C(=O)NNC(=O)c2ccc(S(=O)(=O)N3CCCCC3)cc2)cc1 | inactive
20 | CNC(=O)C1CC(=O)N(c2ccc(OCC(=O)Nc3ccccc3)cc2)C1 (centres undefined) | inactive
21 | COc1ccccc1N1CC(C(=O)Nc2ccc(S(=O)(=O)N3CCCC3)cc2)CC1=O (centres undefined) | inactive
22 | COc1ccc(C2=NOC(C(=O)NCc3ccccc3)C2)cc1 (centres undefined) | inactive
23 | COc1ccc(Cc2nnc(NC(=O)c3ccc(F)cc3)s2)cc1OC | inactive
24 | COc1ccc2c(c1)c(CC(=O)OCC(=O)O)c(C)n2C(=O)c1ccc(Cl)cc1 | inactive
25 | Cc1ccc(S(=O)(=O)N2CCN(C(=O)COC(=O)/C=C/c3ccc(Cl)cc3)CC2)c(C)c1 | inactive
26 | N#Cc1ncn(C2OC(CO)C(O)C2O)c1N (centres undefined) | inactive
27 | Cc1cc(Cl)cc(C)c1OCCn1ccnc1 | inactive
28 | Cc1ccc(NC(=O)COC(=O)CCC2CCCC2)c(Br)c1 | inactive
29 | COc1ccc2c3c([nH]c2c1)[C@@H](CO)N(S(=O)(=O)c1cn(C)cn1)CC31CCN(CC2CCCCC2)CC1 | inactive

Source: PubChem BioAssay AID743395 (Broad Institute, 2014)
